Laboratory results: PubChem BioAssay AID588335 (The Scripps Research Institute Molecular Screening Center, 2011)
Hit rate of the full screen: of about 360,000 compounds, about 4,500 (1.2%) were called active. Rule as the data show it: active = inhibition above about 30%; inactive = the rest. For the sample, actives were picked, then their nearest neighbours and some compounds at random.

Test: GDH-TPI coupling enzyme inhibitors, primary screen, artefact control for M. tuberculosis FBA inhibitor project, biochemical, absorbance, full deck (AID 588335);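 also: 0% = DMSO wells and 100% = wells lacking the enzyme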
Settings: GDH-TPI coupled enzyme counterscreen, NADH absorbance; at 4.8 µM; hits give high values
With `O=C1N=C(N2CCOCC2)S/C1=C\C=C/c1ccccc1` the inhibition was 31.1% (active). For `CCn1c(SCC(=O)NC2CC2)nnc1-c1ccccc1OC`, the inhibition was -0.34% (inactive). In the case of `Cc1sc(NC(=O)C2=COCCO2)c(C#N)c1C`, the inhibition is reported as 13.8% (inactive). For `CC1(C)CC(=O)C/C(=N\NC(=O)c2cccs2)C1`, the inhibition was 17.8% (inactive). With `COc1ccc(/C=C(\NC(=O)c2ccccc2)C(=O)NCCN2CCOCC2)cc1OC` the inhibition was 14.8% (inactive). With `c1ccc(-n2nnnc2N2CCOCC2)cc1` the inhibition was 2.54% (inactive). With `O=C1/C(=C\c2ccc3c(c2)OCO3)N2CCC1CC2` the inhibition was 33.3% (active). With `COc1ccc(/C=C(/NC(=O)c2ccco2)C(=O)Nc2ccc(C(C)=O)cc2)cc1` the inhibition was 33.5% (active). For `COC(=O)Cc1cnc(NC(=O)CSc2nc(C(C)C)cc(=O)[nH]2)s1`, the inhibition was -1.15% (inactive). For `O=C(N/N=C\c1ccc(-c2ccc(Cl)c(Cl)c2)o1)C(=O)N1CCCC1`, the inhibition was 14.3% (inactive). For `O=C(CNC(=O)c1ccccc1Br)NNC(=O)c1cccs1`, the inhibition was -3.45% (inactive). In the case of `Cc1cc(=O)oc2c3c(cc(OCC(=O)N[C@H](C(=O)O)c4ccccc4)c12)OC(C)(C)CC3`, the inhibition is reported as 31.4% (active). In the case of `Cc1ccc(C)c(-n2ccnc2SCC(N)=O)c1`, the inhibition is reported as -8.54% (inactive). In the case of `Cc1ccc2c(c1)C1C[N+](C)(CC(=O)c3ccccc3)CCC1N2C(=O)c1ccccc1Cl` (stereo unspecified), the inhibition is reported as -8.62% (inactive). With `O=C1N=C(N2CCc3ccccc3C2)S/C1=C\c1ccc(O)cc1` the inhibition was 33.1% (active). For `O=C(NCc1ccco1)/C(=C\c1cccc([N+](=O)[O-])c1)NC(=O)c1ccco1`, the inhibition was 16.8% (inactive). For `CC1CCC2(CC1)NC(=O)N(Cc1nnc(-c3cccs3)o1)C2=O` (stereo unspecified), the inhibition was -10.1% (inactive). With `COc1cc(OC)cc(C(=O)N[C@H](C(=O)Nc2nc3ccccc3[nH]2)C(C)C)c1` the inhibition was 12.4% (inactive). With `CCN(CC)c1ccc(/C=N/NC(=O)CNC(=O)c2cccs2)cc1` the inhibition was 31.4% (active). In the case of `O=C(Cc1c(F)cccc1Cl)N1CCN(C(=O)c2ccco2)CC1`, the inhibition is reported as -4.08% (inactive). With `CCOC(=O)c1ccc(S(=O)(=O)N(CCO)Cc2cc3cc(OC)c(OC)cc3[nH]c2=O)cc1` the inhibition was 20.5% (inactive). For `CC(Sc1cccc[n+]1[O-])C(=O)Nc1cccc(S(=O)(=O)N2CCOCC2)c1` (stereo unspecified), the inhibition was 0% (inactive). For `CN1CCN(CCCNC(=O)c2cc3c(=O)oc4ccccc4c3s2)CC1`, the inhibition was 31.1% (active). For `Cc1cc(=O)oc2c3c(cc(OCC(=O)NCc4ccccn4)c12)OC(C)(C)CC3`, the inhibition was 18.6% (inactive). With `CCCCCCCC(=O)OC(CN1CCCCCC1)CN1CCCC1=O` (stereo unspecified) the inhibition was 4.02% (inactive). For `O=C(O)c1ccc(COCC(F)(F)F)cc1`, the inhibition was 6.06% (inactive). For `Cc1ccc(S(=O)(=O)N2CCOCC2)cc1C(=O)NC(=S)N(Cc1ccccc1)C(C)C`, the inhibition was -2.59% (inactive). With `CCSc1nnc(SCC(=O)NNC(=O)c2ccccc2F)s1` the inhibition was -1.01% (inactive). With `Cc1ccc(S(=O)(=O)N2CCCC2CO)cc1` (stereo unspecified) the inhibition was -4.78% (inactive). With `CCC(C)[C@H](NC(=O)N1c2ccccc2NC(=O)[C@@H]1C(C)C)C(=O)N[C@@H](Cc1ccccc1)C(=O)O` (stereo partly specified) the inhibition was 10.8% (inactive). With `Cc1ccc(-c2nnc(-n3nnc4ccccc43)c3ccccc23)cc1` the inhibition was 6.42% (inactive). With `CC1=C(C(=O)Nc2cc(C)ccn2)C(c2cnn(C)c2)C2=C(CC(c3ccccc3)CC2=O)N1` (stereo unspecified) the inhibition was 16.7% (inactive). With `CCCCN(CCCC)CCCNC(=O)CN1C(=O)COc2ccc(S(=O)(=O)N3CCC(C)CC3)cc21` the inhibition was 5.17% (inactive). With `CCN(C(=O)Nc1cccc2ccccc12)c1ccccc1` the inhibition was 3.9% (inactive). For `CC(=O)N1CCc2cc(Br)cc(S(=O)(=O)CCC(=O)Nc3c(C)n(C)n(-c4ccccc4)c3=O)c21`, the inhibition was 0% (inactive). In the case of `COc1ccc(/C=C2\SC(=N)N(c3ccc(F)cc3)C2=O)cc1`, the inhibition is reported as 4.31% (inactive). With `O=C(CCCCO)c1ccc(O)c(Cl)c1` the inhibition was 29.1% (inactive). For `NC(=O)CCC(NS(=O)(=O)c1ccc(Cl)cc1)C(=O)NCc1ccccc1Cl` (stereo unspecified), the inhibition was 5.93% (inactive). In the case of `CSc1ncccc1C(=O)Nc1nc2ccc(F)cc2s1`, the inhibition is reported as 8.2% (inactive). In the case of `O=C1CSC(=S)N1/N=C/c1ccc(O)c([N+](=O)[O-])c1`, the inhibition is reported as 1.6% (inactive). In the case of `O=C(NCCCN1CCCCC1)C1CCCN(c2ncnc3c2nc2n3CCCCC2)C1` (stereo unspecified), the inhibition is reported as -16.5% (inactive). For `CC1=NNC(=O)C1CCC(=O)N/N=C\c1cccc(Cl)c1` (stereo unspecified), the inhibition was -3.82% (inactive). With `NS(=O)(=O)c1ccc(NC2=CC(c3ccc(F)cc3)N(c3ccc(S(N)(=O)=O)cc3)C2=O)cc1` (stereo unspecified) the inhibition was 4.35% (inactive). For `COc1ccc(/C=C/C(=O)OCC(=O)NC2CCCCCC2)cc1OC`, the inhibition was 27.3% (inactive). For `Cc1occc1C(=O)N/N=C/c1ccc(-c2cccc([N+](=O)[O-])c2)o1`, the inhibition was 34% (active). For `CC1(C)CC(=O)C2=C(C1)Nc1cc(C(=O)c3ccccc3)ccc1NC2c1ccccn1` (stereo unspecified), the inhibition was 32.1% (active).
